Molecules are shown by their SMILES. The campaign covered roughly 310,000 compounds. About 2,200 (0.71%) showed an effect of 50% or more. The effect is printed as a negative number. Many of the other results were omitted from the sample, so strong results are more common in it than they were.

The test deals with human ether-à-go-go-related gene (hERG) potassium channel (human, UniProt Q12809). The experiment in a line: primary screen, population patch clamp on CHO cells stably expressing hERG; higher = less effect of the substance.
Sequence of human ether-à-go-go-related gene (hERG) potassium channel (Q12809 whole entry, looked up): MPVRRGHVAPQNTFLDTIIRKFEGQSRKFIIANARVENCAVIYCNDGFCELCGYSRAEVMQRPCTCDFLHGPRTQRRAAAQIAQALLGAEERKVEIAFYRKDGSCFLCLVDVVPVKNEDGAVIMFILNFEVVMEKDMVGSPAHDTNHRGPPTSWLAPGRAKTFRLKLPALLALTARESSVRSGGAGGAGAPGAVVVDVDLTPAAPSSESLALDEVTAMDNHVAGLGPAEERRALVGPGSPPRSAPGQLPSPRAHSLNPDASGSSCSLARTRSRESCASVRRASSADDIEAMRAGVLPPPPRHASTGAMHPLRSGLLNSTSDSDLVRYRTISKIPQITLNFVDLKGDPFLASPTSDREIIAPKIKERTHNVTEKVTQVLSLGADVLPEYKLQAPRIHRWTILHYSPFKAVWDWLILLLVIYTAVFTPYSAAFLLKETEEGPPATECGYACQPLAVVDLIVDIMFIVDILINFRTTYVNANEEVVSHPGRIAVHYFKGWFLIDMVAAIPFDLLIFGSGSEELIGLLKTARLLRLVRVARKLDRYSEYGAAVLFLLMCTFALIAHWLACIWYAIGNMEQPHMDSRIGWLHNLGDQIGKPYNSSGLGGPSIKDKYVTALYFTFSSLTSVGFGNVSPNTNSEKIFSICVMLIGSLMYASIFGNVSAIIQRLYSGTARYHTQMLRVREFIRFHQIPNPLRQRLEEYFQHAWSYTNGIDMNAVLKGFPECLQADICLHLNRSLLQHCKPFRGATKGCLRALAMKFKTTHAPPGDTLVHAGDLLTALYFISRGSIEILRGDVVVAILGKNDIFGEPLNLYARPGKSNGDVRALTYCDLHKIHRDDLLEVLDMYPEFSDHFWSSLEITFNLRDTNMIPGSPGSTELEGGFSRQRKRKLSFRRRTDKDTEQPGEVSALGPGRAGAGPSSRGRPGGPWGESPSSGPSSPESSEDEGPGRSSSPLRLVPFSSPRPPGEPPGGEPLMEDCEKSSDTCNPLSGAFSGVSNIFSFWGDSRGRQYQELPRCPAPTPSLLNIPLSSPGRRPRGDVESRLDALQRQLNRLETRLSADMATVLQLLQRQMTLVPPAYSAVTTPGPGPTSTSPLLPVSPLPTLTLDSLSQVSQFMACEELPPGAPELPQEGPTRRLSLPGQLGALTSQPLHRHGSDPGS
`Cn1c(=O)c2c(nc(SCCN3CCCCC3)n2Cc2ccc(Cl)cc2)n(C)c1=O`: the “hERG current change (%, negative = inhibition) at 1uM” value was -48.9%.
Turning to `O=S(=O)(c1ccccc1)N1CCN(Cc2ccc(Cl)cc2)CC1`, the “hERG current change (%, negative = inhibition) at 1uM” value was -2.04%.
For `O=C(NC(=S)NCc1ccccc1)c1ccc2c(c1)OCO2` the value was 2.26%.
Then `CCc1ccccc1NNC(=O)c1snnc1C`, with 1.7%; and `O=C(NCc1n[nH]c(=S)n1-c1cccc(Cl)c1)c1ccc(S(=O)(=O)N2CCCCC2)cc1`, with 13.6%.
For `CCOC(=O)C1(CCOc2ccccc2)CCN(Cc2cc(OC)c(O)c(OC)c2)CC1` the value was -66.6%; for `Cc1ccc(CNC(=O)c2cc3c(=O)n4ccccc4nc3n(CC3CCCO3)c2=N)cc1` (stereo not shown), -85.7%; for `Cc1ccc(C(=O)N[C@@H](C)CN2C3=NC[C@H](Cc4ccccc4)N3C[C@H]2Cc2ccc(O)cc2)cc1Br`, -68.1%.
Take `Cc1cccc(OC(=O)NCCOC(=O)N(O)c2ccc(Cl)cc2)c1`: the “hERG current change (%, negative = inhibition) at 1uM” value is 1.04%.
Consider `O=S(=O)(c1ccccc1)N(CC(O)CN1CCOCC1)c1ccccc1` (stereo not shown), for which the “hERG current change (%, negative = inhibition) at 1uM” value is on record as 9.04%.
`S=C(NCCc1ccccn1)Nc1ccccc1Cl`: the “hERG current change (%, negative = inhibition) at 1uM” value is listed as 17%.
For `O=C(Nc1ccnn1C1CCN(Cc2ccccc2F)CC1)C1CCCC1` the value was -6.15%.
For `CNC(=S)N1CCN(c2cccc(OC)c2)CC1`, the “hERG current change (%, negative = inhibition) at 1uM” value is listed as 7.07%.
With `COC(=O)C(C)Sc1nnc(SC(C)C(=O)OC)s1` (stereo not shown), the “hERG current change (%, negative = inhibition) at 1uM” value came to 23%.
Regarding `O=C(Nc1ccnn1C1CCN(C/C=C/c2ccccc2)CC1)c1ccccc1`, the “hERG current change (%, negative = inhibition) at 1uM” value is given as -64.4%.
Regarding `N=c1c(C(=O)NC2CCCCC2)cc2c(=O)n3ccccc3nc2n1Cc1ccc(F)cc1`, the “hERG current change (%, negative = inhibition) at 1uM” value is listed as -29.5%.
Regarding `O=C(Nc1ccc(-c2nc3ccccc3o2)cc1)c1cc(-n2cnnc2)ccc1Cl`, the “hERG current change (%, negative = inhibition) at 1uM” value amounted to 6.74%.
As for `O=C(COc1ccccc1[N+](=O)[O-])NCC1(N2CCCCC2)CCCCC1`, the “hERG current change (%, negative = inhibition) at 1uM” value was determined as -4.91%.
For the molecule `CC1(C)Cc2c(cnn2-c2ccccc2)C(NC(=O)c2ccc[n+]([O-])c2)C1` (stereo not shown), the “hERG current change (%, negative = inhibition) at 1uM” value came out at 8.68%.
For `FCCCOc1ccc(/C=N/OCc2ccc(Cl)cc2Cl)cc1`, the “hERG current change (%, negative = inhibition) at 1uM” value came to 9.53%.
For the molecule `Cn1nc(C(F)(F)F)c2cc(C(=O)N3CCOCC3)sc21`, the “hERG current change (%, negative = inhibition) at 1uM” value was determined as 5.87%.
Take `O=C(CN1CCCC1)Nc1ccccc1Sc1ccc(Cl)cc1`: the “hERG current change (%, negative = inhibition) at 1uM” value is -0.77%.
Then `CCOc1ccc(C(=O)Nc2c(C(=O)N3CCC(N4CCCCC4)CC3)oc3ccccc23)cc1`, with -82%; and `COc1ccc(CC2(CO)CCN(Cc3ccc(OC(F)(F)F)cc3)CC2)cc1`, with -57.5%; and `COc1ccccc1NC(=O)CSc1nnnn1C`, with 16.4%.
In the case of `N=c1c(S(=O)(=O)c2ccc(Br)cc2)cc2c(=O)n3ccccc3nc2n1C1CCCCC1`, the “hERG current change (%, negative = inhibition) at 1uM” value amounted to 21.1%.
With `CCC(C)(C)c1ccc(OCCCC[n+]2cccc(C)c2C)c(C(C)(C)CC)c1.[Br-]`, the “hERG current change (%, negative = inhibition) at 1uM” value was -52.7%.
`O=C(CCN1C(=O)c2ccccc2C1=O)NC(=S)Nc1ccccc1Cl`: the “hERG current change (%, negative = inhibition) at 1uM” value stood at 5.29%.
For `Cc1csc(NC(=O)CSc2nnc(C)c(=O)n2N)n1` the value was 1.29%; for `Cc1cc2oc(C(=O)N3CCN(CCc4ccccn4)CC3)c(C)c2cc1C`, -6.88%; for `CCN(CC)S(=O)(=O)c1ccc2c(c1)N(CC(=O)Nc1ccc(NC(C)=O)cc1)C(=O)CO2`, 10.6%.
For the molecule `COc1ccccc1CCNC(C)CCc1ccc(O)cc1` (stereo not shown), the “hERG current change (%, negative = inhibition) at 1uM” value is on record as -10.8%.
In the case of `COc1ccccc1-n1c(-c2ccc(Cl)cc2)c[nH]c1=S`, the “hERG current change (%, negative = inhibition) at 1uM” value is listed as 9.1%.
As for `O=C(CC1OC(=O)c2ccccc21)Nc1cc(Cl)ccc1N1CCCC1` (stereo not shown), the “hERG current change (%, negative = inhibition) at 1uM” value is listed as 8.82%.
For `Cc1cccc(NC(=O)NC2CC3CCC(C2)N3Cc2ccco2)c1` (stereo not shown), the “hERG current change (%, negative = inhibition) at 1uM” value came out at -8.04%.
Turning to `CCN(CC)CCNC(C(=O)Nc1cccc(C(C)=O)c1)c1ccccc1.O=C(O)C(=O)O` (stereo not shown), the “hERG current change (%, negative = inhibition) at 1uM” value is -51.4%.
`Cl.Fc1cccc(Nc2c3c(nc4ccccc24)CCC3)c1`: the “hERG current change (%, negative = inhibition) at 1uM” value is -9.35%.
As for `Cc1cccc(C)c1NC(=O)c1c[nH]c2ccccc12`, the “hERG current change (%, negative = inhibition) at 1uM” value is 11.7%.
Regarding `Cc1ccc2[nH]c3c(=O)n(CCN4CCNCC4)cnc3c2c1`, the “hERG current change (%, negative = inhibition) at 1uM” value is 18.5%.
`COc1ccc(N2C(=O)CC(NC34CC5CC(CC(C5)C3)C4)C2=O)c(OC)c1` (stereo not shown): the “hERG current change (%, negative = inhibition) at 1uM” value is given as 8.85%.
In the case of `N#Cc1ccc(CN2CCN(C(=O)CC(NC(=O)c3ccccc3)c3ccccc3)CC2)cc1` (stereo not shown), the “hERG current change (%, negative = inhibition) at 1uM” value is given as -84.7%.
Regarding `CC(C)Cc1ccc(CN2CCC(n3nccc3NC(=O)C3CCCC3)CC2)cc1`, the “hERG current change (%, negative = inhibition) at 1uM” value amounted to -16.9%.
As to `CCOc1ccccc1CN1CCN(Cc2ccon2)CC1CCO` (stereo not shown), the “hERG current change (%, negative = inhibition) at 1uM” value was -7.08%.
On to `CCN(CC)Cc1ccccc1Sc1ccccc1.O=C(O)/C=C\C(=O)O`, for which the “hERG current change (%, negative = inhibition) at 1uM” value came out at -6.63%.
For `C/C(=N\NC(=O)c1ccc(CN2CCOCC2)cc1)c1ccc([N+](=O)[O-])cc1` the value was 10%; for `CCCN1CCC(=O)N([C@H](CSc2ccc(Br)cc2)c2ccccc2)CC1`, -17.5%; for `Cn1c(CSCc2ccccc2Cl)nnc1SCC(=O)Nc1nccs1`, 2.67%.
With `COc1ccc(C)cc1S(=O)(=O)N(CC(=O)N1CCCC1)c1ccc(C)cc1`, the “hERG current change (%, negative = inhibition) at 1uM” value was -25.1%.
Turning to `O=C(/C=C/c1ccccc1)C1=C(O)C(=O)N(CCO)C1c1ccccc1[N+](=O)[O-]` (stereo not shown), the “hERG current change (%, negative = inhibition) at 1uM” value is 11.9%.
`O=C(CCNS(=O)(=O)c1cccc2nsnc12)Nc1ccc2c(c1)OCCO2`: the “hERG current change (%, negative = inhibition) at 1uM” value is given as 12%.
Consider `CCOc1ccc(N2C(=O)CC(n3nc(C)cc3C)C2=O)cc1` (stereo not shown), for which the “hERG current change (%, negative = inhibition) at 1uM” value was 3.53%.
As for `COC(=O)C(C)NS(=O)(=O)c1ccc(NC(C)=O)cc1` (stereo not shown), the “hERG current change (%, negative = inhibition) at 1uM” value is 1.66%.

These data come from publication PMC4336329 (PLoS ONE, 2015).
